PfHsp90 yeast 2: inhibits growth of yeast expressing Plasmodium falciparum Hsp90; S. cerevisiae expressing PfHsp90, BacTiter-Glo ATP, 48 h; yeast lacking PDR1 and PDR3 efflux regulators; inhibition, % at 9.4 µM; actives 0.32% (n = 310,000);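 active = every replicate shows inhibition above about 80%, whatever the replicate mean, limit read from the data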;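 note: 0% = DMSO neutral controls and 100% = 20 µM radicicol positive controls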
tim10-1 inh: tim10-1 yeast growth inhibition; inhibition, % at 20 µM; S. cerevisiae tim10-1 ts strain growth, BacTiter-Glo, 24 h; actives 2.2% (n = 330,000);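 active = inhibition of at least 40%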;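 note: mutant grown at 25 °C; 0% = DMSO wells with yeast and 100% = wells holding no yeast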
TIM10 inh: TIM10 yeast growth inhibition | S. cerevisiae TIM10 strain growth, BacTiter-Glo luminescence, 24 h | inhibition, % at 10 µM | actives 1.4% (n = 330,000);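 active = inhibition of 40% or more at the single tested concentration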;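 note: wild-type TIM10 isogenic control strain grown at permissive 25 °C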
Rce1 inhib: blocks yeast Ras-converting enzyme. Q03530. yeast membranes, quenched prenylated peptide cleavage fluorescence. calls only. actives 0.27% (n = 290,000). AID 2563;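 active = fall in fluorescence gain of 50% or more versus controls, with final raw signal at or below 3038400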;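 note: plate controls were neutral control wells for no effect and wells lacking membranes for full effect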
Target sequence (Q03530 whole entry, looked up): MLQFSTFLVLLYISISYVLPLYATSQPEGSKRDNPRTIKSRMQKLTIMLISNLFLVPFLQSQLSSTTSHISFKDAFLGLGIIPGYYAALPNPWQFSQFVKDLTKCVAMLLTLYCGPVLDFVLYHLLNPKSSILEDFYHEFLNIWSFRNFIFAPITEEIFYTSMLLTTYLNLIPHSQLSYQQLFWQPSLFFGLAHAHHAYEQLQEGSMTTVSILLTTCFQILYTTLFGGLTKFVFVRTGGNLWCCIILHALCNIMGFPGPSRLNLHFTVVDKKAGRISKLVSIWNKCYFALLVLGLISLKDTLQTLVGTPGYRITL
tim23-1 inh: growth inhibitors of tim23-1 mutant yeast; S. cerevisiae tim23-1 growth, BacTiter-Glo luminescence, 24 h; AID 463212; actives 1.3% (n = 330,000); inhibition, % at 20 µM;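 active = growth inhibition of the mutant yeast at or above 50%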;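 note: temperature-sensitive mutant grown at 25 °C; plate controls were DMSO-treated mutant yeast for no effect and medium wells lacking yeast for full effect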
TIM10 conf: confirmation of TIM10 yeast growth inhibitors. shares compounds with TIM10 inh. S. cerevisiae tim10 strain growth, BacTiter-Glo luminescence, 24 h. inhibition, % at 10 µM. actives 63% (n = 4,600). AID 463215;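 active = inhibition of yeast growth at or above a set limit in either of two replicates at 10 µM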;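 note: this counterscreen used the strain with wild-type TIM10; 0% = yeast with DMSO and 100% = medium wells lacking yeast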
tim23-1 confirm: tim23-1 yeast growth inhibition, confirmed | shares compounds with tim23-1 inh | S. cerevisiae tim23-1 growth, BacTiter-Glo luminescence, 24 h | inhibition, % at 20 µM | actives 83% (n = 4,400) | AID 463218;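 active = inhibition above about 39% in either of two replicate wells at 20 µM, limit read from the data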;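 note: temperature-sensitive tim23-1 mutant grown at 25 °C; 0% = DMSO wells with yeast and 100% = medium wells without yeast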
Starred values were filed as active, the others as inactive; i = inactive; nt = no result given; + = active, no number. An excerpt weighted towards active compounds, which were near 3.7% of everything screened.

SMILES	PfHsp90 yeast 2	tim10-1 inh	TIM10 inh	Rce1 inhib	tim23-1 inh	TIM10 conf	others
CC12CCC(C)(c3nc4ccccc4nc31)C2(C)C	9	7	4	i	16	nt
CCOC(=O)NC(=S)Nc1ccc(C(C)(C)C)cc1Br	2	38	50*	i	45	39*
CCSc1nnc(NC(=O)CCC2CCCCC2)s1	2	15	12	i	5	nt
O=C(Cc1cccc(NC(=O)C2CCN(C(=O)C3CCCCC3)CC2)c1)Nc1cccc(C(=O)N2CCCCC2)c1	-4	nt	nt	nt	nt	nt
CCOC(=O)C1CCN(S(=O)(=O)c2ccc3c(c2)CCN3C(=O)C2CCC2)CC1	2	1	62*	i	51*	20	tim23-1 confirm=66*
NC(=O)c1ccsc1NC(=O)CCS(=O)(=O)c1ccccc1	31	1	-5	i	14	nt
CC1CCc2sc(C(=O)NN=C3CCC(c4ccccc4)CC3)cc2C1 (stereo not given)	nt	23	-2	i	35	nt
O=C(c1ccccc1)N1CCCCC(Sc2nnc3ccccn23)C1=O (stereo not given)	2	-5	-11	i	2	nt
CCc1nc2cc(Cl)c(Cl)cc2nc1CC	-1	0	5	i	14	nt
CCN(CC(=O)Nc1ccc(OC)cc1)C(=O)CSCc1c(C)noc1C	0	-8	1	nt	-1	nt
C#CCOCCOCCOCCNc1nc(N2CCN(C(=O)CCCCCCCCCCNC(=O)[C@H](CO)n3cc(CCCSC)nn3)CC2)nc(N2CCN(C(=O)CCCCCCCCCCNC(=O)[C@@H]([C@H](C)O)n3cc(C)nn3)CC2)n1	nt	8	0	nt	21	nt
C=CCn1c(SCC2CCCCO2)nc2sc(CC)cc2c1=O (stereo not given)	-3	-28	-12	i	21	nt
CSc1cccc(CNC(=O)C2CCC(=O)N(CCCN3CCCC3=O)C2)c1 (stereo not given)	-4	12	3	i	12	nt
COc1ccc(N(CC(=O)NCCc2ccccc2)C(=O)c2csnn2)cc1OC	19	2	11	i	-1	nt
O=C1/C(=C/c2ccc(O)cc2)COc2ccccc21	4	39	46*	nt	78*	36*	tim23-1 confirm=50*
CCOC(=O)N/N=C/c1c(C)c(C(=O)c2ccc(F)cc2)n2ccccc12	7	40	44*	i	37	32*
CCC(C(=O)Nc1cc(C)nn1-c1nc(C)cc(C)n1)c1ccccc1 (stereo not given)	9	26	44*	i	16	-1
N#C/C(=C/c1cccc([N+](=O)[O-])c1)C(=O)Nc1ccccc1O	11	32	42*	i	73*	40*	tim23-1 confirm=57*
COc1ccccc1N1CC(C)(C)C(=O)N(C(=O)c2ccc(Cl)cc2)C1=S	-19	24	45*	i	51*	54*	tim23-1 confirm=52*
COc1ccc(/C=N/Nc2nc(-c3cccnc3)nc3ccccc23)cc1OC	11	26	17	i	42	nt
O=C(NC1CCCC1)c1cc2nc(-c3ccco3)cc(C(F)(F)F)n2n1	-12	-2	3	i	-15	nt
Cc1c(Cl)cccc1NC(=S)NCc1ccc(Cl)cc1	22	25	-10	i	-11	nt
Cc1ccc(NC(=O)COC(=O)c2ccccc2Nc2ccccc2)cc1	4	-5	5	i	11	nt
O=C(Nc1ccc(Oc2cccc3ccccc23)cc1)c1ccco1	1	13	40*	i	58*	25	tim23-1 confirm=77*
COc1ccc(C(C[N+](=O)[O-])c2c(C)cc3ccccn23)cc1 (stereo not given)	-9	30	9	i	47	nt
SMILES	PfHsp90 yeast 2	tim10-1 inh	TIM10 inh	Rce1 inhib	tim23-1 inh	TIM10 conf	others
CCn1c(CSc2nc3ccccc3s2)nc2ccccc21	-23	37	51*	i	54*	44*	tim23-1 confirm=52*
COCCNc1c(-c2ccc(OC)cc2)nc2ccc(Cl)cn12	-6	31	12	i	26	nt
Cc1cccc(OCc2nnc(SC(C)C(=O)Nc3ccc(N4CCOCC4)cc3)o2)c1 (stereo not given)	6	-15	-11	nt	6	nt
O=C(CCc1nnc2n(Cc3ccccc3Cl)c(=O)c3ccccc3n12)NCCCN1CCOCC1	-11	3	0	i	4	nt
N/C(Cc1cccc2ccccc12)=N\OC(=O)c1cccs1	19	32	61*	i	63*	78*	tim23-1 confirm=72*
O=C(Nc1cccc(Cl)c1)N1CCCC1	-4	36	47*	i	51*	27	tim23-1 confirm=73*
COc1cccc(/C=N/n2cnc3cc(C)c(C)cc32)c1OC	-6	35	42*	i	27	36*
COc1cc(OC)c(C2NC(=O)CCC2[N+](=O)[O-])cc1OC (stereo not given)	6	15	2	i	15	nt
COc1ccc(O)c(-c2cc(-c3ccccc3Cl)[nH]n2)c1	-17	39	50*	i	81*	57*	tim23-1 confirm=72*
Cc1ccc(C(=O)N(C)Cc2nc3ccccc3c(=O)[nH]2)cc1NC(=O)c1ccco1	-5	-6	-9	nt	0	nt
CCc1c(C2(O)CCCCC2)[nH]c2cc(C(F)(F)F)ccc12	51	36	51*	i	67*	61*	tim23-1 confirm=-14
N/C(=N\OC(=O)c1ccc(Cl)c(Cl)c1)c1cccc(CSc2ccccn2)c1	-4	39	72*	i	79*	84*	tim23-1 confirm=49*
CC1(C)Cc2c(cnn2-c2ccccc2)C(NC(=O)CCN2CCCC2=O)C1 (stereo not given)	6	17	1	i	6	nt
CC1CCc2cc(F)cc3c(O)c(C(=O)NCc4ccco4)c(=O)n1c23 (stereo not given)	13	30	49*	i	55*	-4	tim23-1 confirm=51*
CC1CCCN(Cc2c(O)ccc3c(=O)c(-c4nc5ccccc5s4)c(N)oc23)C1 (stereo not given)	19	38	52*	i	56*	51*	tim23-1 confirm=58*
Cc1nc(SCC(=O)O)c2oc3ccccc3c2n1	10	4	-2	i	3	nt
O=C1CCCCCN1Sc1ccccc1	-60	31	51*	i	58*	35*	tim23-1 confirm=29
C/C(=N\NC(=O)CCc1ccc(S(=O)(=O)N2CCOCC2)cc1)c1ccccc1Cl	2	20	23	i	19	nt
O=C(c1ccc(CS(=O)Cc2ccc(Cl)cc2)o1)N1CCN(c2ccc(F)cc2)CC1 (stereo not given)	4	30	7	i	18	nt
C=C1SC(Nc2c(C)cc(C)cc2C)=NC12CCCCC2	7	33	45*	i	65*	39*	tim23-1 confirm=63*
O=C(Nc1ccc(-c2cn3ccsc3n2)cc1)C1CCCC1	23	26	59*	i	57*	50*	tim23-1 confirm=69*
CC(=O)N1CCN(c2ccnc3cc(Cl)ccc23)CC1	-10	-7	-6	i	-6	nt

Bioassay records as filed in PubChem BioAssay.
